Results filed as inconclusive are left out. Active and inactive are the calls of the source. Calls come from the whole dose curve; as a rule, active = well fitted inhibition curve with a large enough effect; inconclusive = small, poorly fitted or top-dose-only effect; inactive = no such curve, though single readings can be large or run the other way.
Potency is the fitted concentration of half-maximal effect.

Chain of Coelenterazine h 2-monooxygenase (Renilla reniformis) (P27652 whole entry, looked up): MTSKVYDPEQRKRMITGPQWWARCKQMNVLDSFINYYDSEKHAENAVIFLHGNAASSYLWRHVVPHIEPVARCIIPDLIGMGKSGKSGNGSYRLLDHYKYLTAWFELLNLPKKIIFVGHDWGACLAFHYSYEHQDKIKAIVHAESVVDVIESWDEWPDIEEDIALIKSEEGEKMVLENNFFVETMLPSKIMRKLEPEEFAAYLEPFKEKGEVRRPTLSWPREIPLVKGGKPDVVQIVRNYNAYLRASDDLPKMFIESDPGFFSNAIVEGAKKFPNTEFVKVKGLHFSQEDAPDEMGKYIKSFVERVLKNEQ

The experiment addresses Coelenterazine h 2-monooxygenase (Renilla reniformis) (UniProt P27652). The experiment can be described thus: qHTS Assay for Inhibitors of Sea Pansy Luciferase from the GSK Published Protein Kinase Inhibitor Set. The following applies: purified Renilla luciferase, luminescence; series mostly up to 57.5 µM; activity change, negative = inhibition: at the top concentration. The text has this: FLuc (firefly luciferase) is the prototypical bioluminescent reporter gene from Photinus pyralis.[1] The enzyme catalyzes the oxidation luciferin via luciferin-AMP to produce light. FLuc is used in cell-based reporter gene-based assays for screening small molecule chemical libraries. However, small molecule luciferase inhibitors present in most large chemical libraries are often enriched in the output of high throughput screens using this reporter sometimes complicating interpretation and candidate selection.
RLuc is a bioluminescent reporter gene luciferase from Renilla reniformis, also known as the sea pansy. RLuc uses the luciferin substrate coelenterazine. RLuc is often used in combination with the nonhomologous luciferase FLuc (firefly luciferease) as a trasfection or pathway normalization control. Recently, non-homologous reporters have been described for high throughput screening 'coincidence' reporter gene strategies.
1. Fan F, Wood KV (2007) Bioluminescent assays for high-throughput screening. Assay Drug Dev Technol 5: 127-136.
2. Thorne N, Inglese J, Auld DS (2010) Illuminating insights into firefly luciferase and other bioluminescent reporters used in chemical biology. Chem Biol 17: 646-657.
3. […] Chem Biol 19: 1060-1072.
4. Michelini E, Cevenini L, Mezzanotte L, Coppa A, Roda A (2010) Cell-based assays: fuelling drug discovery. Anal Bioanal Chem 398: 227-238.
5. Cheng KC, Inglese J (2012) A coincidence reporter-gene system for high-throughput screening. Nat Methods 9: 937.
Biochemical renilla luciferase enzyme assay
NCGC Assay Protocol Summary:
Reagents: 50mM Tris acetate, pH 7.5; 100uM NaCl; 5uM Coelenterazine H (Promega #S2011); 0.01% Tween-20; 0.05% BSA; 1nM R. reniformis luciferase (Nanolight Technologies #314)
Control compounds used were a known renilla luciferase inhibitor BTS (Tocris Biosciences #1870) and DMSO.
Three microliters containing renilla luciferase substrate in buffer (final concentrations: 50mM Tris acetate, pH 7.5, 100uM NaCl, 0.01% Tween-20, 0.05% BSA, 5uM coelenterazine h) are dispensed into each well of a Greiner white, solid-bottom 1536-well format plate using a flying reagent dispenser (FRD). These assay plates were then treated with 23nL of compound or DMSO using a Kalypsys pin tool, which allows for delivery of a 7-point interplate titration of each compound to the assay plate (quantitative HTS), with final compound concentrations ranging from approximately 60uM to 300pM. One microliter of renilla luciferase in 50mM Tris-acetate buffer was then delivered by FRD to each well for a final enzyme concentration of 1nM. Luciferase activity was then measured using an Envision plate reader (PerkinElmer), with an average incubation time of 2 min.
Take `COc1cc(C)c(NC(=O)CN(C)C)cc1Nc1nc(Nc2cccc(F)c2C(N)=O)c2cc[nH]c2n1`: the “activity change, negative = inhibition” value is 9.98% (inactive). On the same count and under the same terms, next, `COc1cccc(Nc2nccc(-c3cnn4ncccc34)n2)c1`: 51.7% (inactive); `Nc1nccc(-c2c(-c3ccc(F)cc3)ncn2C2CCC(O)CC2)n1` (stereo not given): 9.21% (inactive); `Fc1ccc(Oc2nccc(-c3c(-c4ccc(F)cc4)ncn3C3CCNCC3)n2)cc1`: 40.4% (inactive). On the same count and under the same terms, to `CCn1c(-c2nonc2N)nc2ccc(F)cc21` belongs 25.6% (inactive); to `COc1ccc(-c2nn3ncccc3c2-c2ccnc(Nc3ccc4c(c3)OCCO4)n2)cc1`, 9.89% (inactive). Same read-out and setting: to `NC(=O)c1ccc2c(-c3ccnc(NCCCO)n3)c(-c3ccc(F)cc3)nn2c1` belongs 31.6% (inactive); to `O=C(Nc1n[nH]c2nnc(-c3cccnc3)cc12)C1CC1`, 31.4% (inactive). In the case of `COc1ccccc1Nc1ncc(-c2ccccc2)o1`, the “activity change, negative = inhibition” value was 4.64% (inactive).

In the case of `CC1=C(C(=O)Nc2ccc3n[nH]c(C)c3c2)C(c2ccc(C(F)(F)F)cc2)CC(=O)N1` (stereo not given), the “activity change, negative = inhibition” value was 32.4% (inactive). `c1ccc(Nc2ncc(-c3ccccc3)o2)cc1`: the “activity change, negative = inhibition” value was 5.69% (inactive). Same read-out and setting: next, `NC(=O)c1sc(-n2cnc3cc(C(F)(F)F)ccc32)cc1OCc1ccccc1Br`: 51.9% (inactive); `CNC(=O)c1cncc(C=Cc2ccccc2Cl)c1`: 5.6% (inactive); `Oc1[nH]c2ccccc2c1C=Nc1ccc(-n2cncn2)cc1`: 25.2% (inactive). On the same count and under the same terms, next, `Cc1ccc(O)cc1Nc1ccnc2ccc(S(C)(=O)=O)cc12`: 30.1% (inactive). The same measure, in the same setting: to `COC(=O)Nc1nc2ccc(S(=O)(=O)c3ccc(NC(=O)Nc4cc(C(F)(F)F)ccc4F)cc3)cc2[nH]1` belongs 16.9% (inactive); to `NS(=O)(=O)c1cccc(Nc2cc(-c3ccc(F)cc3)[nH]n2)c1`, 39.1% (inactive); to `COc1cccc(-n2cnc3c(NN=Cc4ccncc4)ncnc32)c1`, 18.6% (inactive).

Consider `NS(=O)(=O)c1ccc(Nc2ncc(-c3ccccc3)o2)cc1`, for which the “activity change, negative = inhibition” value was 12.6% (inactive). The same measure, in the same setting: to `Cc1ccc(C(=O)NC2CCC2)cc1-c1ccc(C(=O)NCC2CC2)cc1` belongs -28% (inactive). On to `Cc1c2ccc(N(C)c3ccnc(Nc4cccc(S(N)(=O)=O)c4)n3)cc2nn1C`, for which the Potency was 18.3 µM (active). As to `CS(=O)(=O)CCNCc1ccc(-c2ccc3ncnc(Nc4ccc(OCc5cccc(C(F)(F)F)c5)cc4)c3c2)o1`, the “activity change, negative = inhibition” value is 41.9% (inactive). On the same count and under the same terms, next, `c1ccc(COc2ccc(Nc3ncnc4ccc(-c5ccco5)cc34)cc2)cc1`: 22.2% (inactive). As to `Cc1ccc2c(-c3ccnc(Nc4cccc(C(F)(F)F)c4)n3)c(-c3ccccc3)nn2n1`, the “activity change, negative = inhibition” value is 9.89% (inactive). Still for that read-out and setting: to `COc1cc(Nc2ncc3c(C)nc(-c4cccc(Oc5ccccc5)c4)n3n2)cc(OC)c1OC` belongs 13.9% (inactive). The same measure, in the same setting: to `CN1CCC(n2cnc(-c3ccc(F)cc3)c2-c2ccnc(NCCO)n2)CC1` belongs 36.2% (inactive); to `CC(=Nc1ccc(S(N)(=O)=O)cc1)c1c(O)[nH]c2ccccc12`, 5.12% (inactive). As to `CN(C)C(=O)OC1CNC(C#Cc2cc3ncnc(Nc4ccc(OCc5cccc(F)c5)c(Cl)c4)c3s2)C1` (stereo not given), the Potency result is “inactive”. Regarding `COc1c(C(N)=O)cc(-c2ccc(Cl)cc2)cc1-c1ccc(S(N)(=O)=O)cc1`, the “activity change, negative = inhibition” value was 33.2% (inactive). On the same count and under the same terms, next, `Cc1cc(O)cc(C)c1C=Cc1cncc(-c2nn[nH]n2)c1`: 35.1% (inactive); `CC1=C(C(=O)Nc2ccc3[nH]ncc3c2)C(c2ccc(Cl)c(Cl)c2)CC(=O)N1` (stereo not given): 19.5% (inactive). The same measure, in the same setting: next, `Cc1nn(C)c2cc(N(C)c3ccnc(Nc4cccc(S(N)(=O)=O)c4)n3)ccc12`: 17.1% (inactive); `CCn1c(-c2nonc2N)nc2c(C#CC(C)(C)O)ncc(OC3CCNCC3)c21`: -8.45% (inactive); `Nc1ncnc2occ(-c3ccc(NC(=O)Nc4cccc(C(F)(F)F)c4)cc3)c12`: 33.6% (inactive). For `CCc1cccc(NC(=O)Nc2ccc(Oc3ccc4nc(NC(=O)OC)[nH]c4c3)cc2)c1`, the “activity change, negative = inhibition” value is 27.3% (inactive). Same read-out and setting: next, `O=C(Nc1n[nH]c2nc(-c3ccco3)c(Br)cc12)C1CC1`: 18.8% (inactive). Same read-out and setting: next, `COc1ccc(COc2ccc(Cc3cnc(N)nc3N)cc2OC)cc1`: 52.5% (inactive); `NS(=O)(=O)c1cccc(N=Cc2c(O)[nH]c3ccccc23)c1`: 10.9% (inactive); `Fc1ccc(-c2ncn(CCCN3CCOCC3)c2-c2ccncc2)cc1`: 51.9% (inactive). Take `CS(=O)(=O)CCNCc1ccc(-c2ccc3ncnc(Nc4ccc(OCc5ccccc5)c(Br)c4)c3c2)o1`: the “activity change, negative = inhibition” value is 19.8% (inactive).

The record behind these values is PubChem BioAssay AID652015 (National Center for Advancing Translational Sciences (NCATS), 2013).
